According to PubChem BioAssay AID651640 (Broad Institute, 2012):
Screen size: about 350,000 compounds; about 6,000 (1.7%) were called active. Another 5% or so got no clear call; they are omitted. No stated cut-off is given here; in the data, active means CPE inhibition above about 20% (passing the limit was not always enough); inconclusive means no clear call, values can overlap the other calls; tested in BHK-21 cells. Only a selection was taken, and actives are over-represented in it overall.

Assay: inhibitors of DENV2 cytopathic effect, primary screen, cell-based, plate reader, single concentration (AID 651640);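 further: 0% = median of neutral control wells and 100% = median of positive control wells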
Conditions: DENV2-infected cells, cytopathic effect rescue, at 9.99 µM, stronger effect = higher value

CPE inhibition, active:
Cc1ccc(CN2CCCOCCS2(=O)=O)cc1 40.2%
Cc1c(C(=O)NCCN2C(=O)S/C(=C\c3cccs3)C2=O)cccc1[N+](=O)[O-] 27%
CC(C)NC(=O)N1[C@@H]2c3ccc(-c4ccc(F)cc4)c(=O)n3C[C@@H]2[C@@H](CO)[C@@H]1C(=O)N1CCOCC1 69.3%
CCCCCCCCCCCCN1[C@@H](CC(C)=O)c2cc(F)cc(F)c2S1(=O)=O 37.7%
COc1ccc(C#Cc2ccc([C@@H]3[C@@H](CO)N4CCCCN(C(=O)c5ccncc5)C[C@@H]34)cc2)cc1 50.9%
Cc1ccc(-n2c(SCC(=O)N3CCC(C(=O)O)CC3)nc3ccccc3c2=O)cc1C 31.6%
CCOC(=O)/C=C/c1ccc(C(F)(F)F)cc1S(=O)(=O)NC(C)(C)C 23.6%
COC(=O)[C@]12CCCCC=C1N(Cc1cccc3ccccc13)C(=O)[C@H](CC(=O)N1CCOCC1)C2 99.4%
O=S(=O)(Cc1ccccc1)N1CCCCN2[C@@H](CO)[C@H](c3ccc(-c4ccccc4)cc3)[C@@H]2C1 59%
Cc1cc(NS(=O)(=O)c2ccc(NC(=S)NC(=O)c3ccc(F)cc3Cl)cc2)no1 78.9%
C[C@@H]1CCCCO[C@@H](CN(C)C(=O)CCCN(C)C)[C@@H](C)CN([C@H](C)CO)C(=O)c2cc(NC(=O)Nc3ccc(F)cc3)ccc2O1 26.3%
C[C@H](CO)N1C[C@H](C)[C@@H](CN(C)S(=O)(=O)c2cn(C)cn2)OCCCC[C@H](C)Oc2ccc(NC(=O)Cc3ccccc3)cc2C1=O 123%
CN(C)CC(=O)N[C@@H]1CC[C@H](CCn2cc(C3CCCC3)nn2)O[C@H]1CO 77.7%
C[C@H](CO)N1C[C@H](C)[C@H](CN(C)Cc2ccc(-c3ccccc3)cc2)Oc2ccc(NC(=O)Nc3ccc(F)cc3)cc2CC1=O 33.6%
CC(=O)N(C)C[C@@H]1Oc2ncc(C#Cc3ccc(F)cc3)cc2C(=O)N([C@H](C)CO)C[C@@H]1C 28.5%

CPE inhibition, inactive:
COCC#Cc1ccc([C@@H]2[C@@H](CO)N3C(=O)CN(C(=O)C4CCCC4)C[C@@H]23)cc1 -7.7%
CCOC(=O)/C=C/c1ccccc1O -9.35%
COc1ccc(CN(C)C[C@H]2OCCCC[C@H](C)Oc3ccc(NC(=O)Nc4ccc5c(c4)OCO5)cc3C(=O)N([C@H](C)CO)C[C@@H]2C)cc1 -3.02%
CN1c2ccc(Br)cc2[C@@H]2[C@@H](CCN2C(=O)C2CCCCC2)[C@H]1CO 8.19%
O=C(Nc1ccc2c(c1)[C@@H]1C[C@H](CC(=O)N3CCOCC3)O[C@@H](CO)[C@@H]1O2)C1CCOCC1 14.6%
CCCC#Cc1cnc2c(c1)C(=O)N([C@H](C)CO)C[C@@H](C)[C@@H](CN(C)C(=O)Nc1ccccc1F)O2 -4.21%
O=C(C[C@@H]1C=C[C@@H](NS(=O)(=O)c2ccc(F)cc2)[C@@H](CO)O1)NCCN1CCCCC1 -0.229%
COc1ccccc1C#Cc1ccc([C@H]2[C@H](CO)N3CCCCN(C(=O)C4CCC4)C[C@@H]23)cc1 -8.41%
COc1ccc(CN2[C@@H](CC(=O)O)c3cc(F)ccc3S2(=O)=O)cc1 -4.72%
COc1ccc2c3c(n(C)c2c1)[C@H](CO)N(C(=O)C1CCCC1)CC31CCN(C(=O)c2ccncc2)CC1 4.15%
COC(=O)[C@]12C[C@H](CC(=O)NCc3ccc(C)o3)C(=O)N(CCC3=CCCCC3)C1=C[C@H](C(C)(C)C)O[C@@H]2C 13.9%
CO[C@@H]1CN(C)C(=O)c2ccc(NC(=O)C3CC3)cc2OC[C@@H](C)N(CC2CCOCC2)C[C@H]1C 0.64%
Cc1cc(C)n2c(NCc3ccccc3)c(CC(C)C)nc2n1 -7.45%
O=C(C[C@@H]1C[C@@H]2c3cc(NS(=O)(=O)c4ccccc4)ccc3O[C@@H]2[C@@H](CO)O1)NC1CCCCC1 9.22%
C[C@H]1COC(=O)[C@H](CC(=O)OC(C)(C)C)C/C=C\C[C@@H](CC(=O)N[C@H](CO)Cc2ccccc2)C(=O)N1 15.2%
COc1ccc(N(CC(=O)N/N=C/c2cccs2)S(=O)(=O)c2ccc(OC)c(OC)c2)cc1 6.81%
CO[C@@H]1CN(C)C(=O)c2cc(NC(=O)c3ccc4c(c3)OCO4)ccc2OC[C@H](C)N(CCC(F)(F)F)C[C@H]1C 2.23%
CO[C@@H]1CN(C)C(=O)c2cc(NC(=O)Nc3cc(F)ccc3F)ccc2OC[C@H](C)N(C)C[C@@H]1C -0.0135%
CO[C@@H](CN(C)C(=O)c1cnccn1)[C@H](C)CN([C@H](C)CO)S(=O)(=O)c1ccc(C)cc1 -0.652%
CCS(=O)(=O)N1CC2(CN(Cc3ccccc3)[C@@H](CO)c3c2c2ccc(OC)cc2n3C)C1 6.33%
C[C@@H]1CN([C@@H](C)CO)C(=O)c2cc(NC(=O)Cc3ccccc3)ccc2O[C@@H]1CN(C)CC1CCCCC1 2.75%
CO[C@@H]1CN(C)C(=O)c2cc(NC(=O)c3cnccn3)ccc2OC[C@@H](C)N(CC2CC2)C[C@H]1C -5.97%
Cc1noc(C)c1NC(=O)Nc1cccc2c1O[C@H](CN(C)S(C)(=O)=O)[C@H](C)CN([C@H](C)CO)C2=O 6.73%
Cc1ccccc1S(=O)(=O)N1[C@@H](c2cccc(Cl)c2)C(C(=O)O)=CC[C@H]1c1ccc(Cl)cc1 6.18%
C[C@@H]1CN([C@H](C)CO)C(=O)Cc2cc(NC(=O)C3CC3)ccc2O[C@H]1CN(C)Cc1ccc(Cl)c(Cl)c1 -2.59%
COc1cccc(NC(=O)CN(C)C(=O)/C=C/c2cn(-c3ccccc3)nc2-c2cccs2)c1 -12.9%
COc1cccc(S(=O)(=O)N[C@H]2CC[C@@H](CC(=O)NCc3ccc(F)cc3)O[C@@H]2CO)c1 2.23%
C[C@@H]1CN([C@H](C)CO)C(=O)c2cc(NC(=O)Nc3ccc(F)cc3)ccc2O[C@@H](C)CCCCO[C@@H]1CN(C)S(=O)(=O)c1cn(C)cn1 2.14%
COc1ccc(-c2cn(CC[C@@H]3CC[C@@H](NC(=O)CCN4CCCCC4)[C@@H](CO)O3)nn2)cc1 -1.31%
CC(Oc1ccc(Br)cc1)C(=O)NCC(c1ccco1)N1CCCCC1 (stereo not given) -0.377%
CCNC(=O)C[C@@H]1CC[C@@H]2[C@H](COc3ccc(NC(=O)Nc4cccc(C)c4)cc3C(=O)N2C)O1 -13.2%
Cc1ccc(C(=O)Oc2ccc(C(=S)N3CCOCC3)cc2)cc1 12.3%
COc1cccc(S(=O)(=O)N[C@H]2C=C[C@@H](CC(=O)NCc3ccc(F)cc3)O[C@@H]2CO)c1 3.36%
C[C@@H]1CCCCO[C@@H](CN(C)C(=O)Cc2ccccc2)[C@H](C)CN([C@@H](C)CO)C(=O)c2cc(NC(=O)Nc3ccc4c(c3)OCO4)ccc2O1 -20.6%
COc1ccc(S(=O)(=O)N(C)C[C@H]2OCCCC[C@H](C)Oc3ccc(NS(=O)(=O)c4c(C)noc4C)cc3C(=O)N([C@@H](C)CO)C[C@@H]2C)cc1 -3.17%
Cc1noc(C)c1NC(=O)Nc1cccc2c1O[C@H](CN(C)C(=O)Nc1c(C)noc1C)[C@@H](C)CN([C@@H](C)CO)C2=O -1.85%
COc1ccc(N2CCN(C(=O)c3cccs3)CC2)cc1 5.45%
CCN(CC(=O)Nc1ccc(C)c(S(=O)(=O)N(C)C)c1)Cc1ccccc1 7.9%
C[C@H](CO)N1C[C@H](C)[C@@H](CN(C)S(=O)(=O)c2ccccc2)OCCCC[C@H](C)Oc2ccc(NC(=O)NC3CCCCC3)cc2C1=O -3.62%
C[C@@H]1CN([C@@H](C)CO)C(=O)c2cc(N(C)C)ccc2O[C@@H](C)CCCCO[C@@H]1CN(C)C(=O)CCC(F)(F)F 5.58%
C[C@@H]1CN([C@@H](C)CO)C(=O)c2cccc(NC(=O)NC3CCCCC3)c2O[C@@H]1CN(C)CC1CCCCC1 12.9%
COc1ccc2c3c(n(C)c2c1)[C@@H](CO)N(C)CC31CN(CC2CC2)C1 -0.913%
Cc1ccccc1-c1ccc2c(c1)O[C@@H](CN(C)Cc1ccc(C(=O)O)cc1)[C@H](C)CN([C@H](C)CO)S2(=O)=O 0.324%
C[C@H](CO)N1C[C@H](C)[C@H](CN(C)Cc2ccc(C(=O)O)cc2)Oc2ccc(NS(=O)(=O)c3cn(C)cn3)cc2CC1=O -5.77%
C[C@@H]1CCCCO[C@H](CN(C)Cc2ccc(Cl)c(Cl)c2)[C@H](C)CN([C@@H](C)CO)C(=O)c2cc(NC(=O)CCC(F)(F)F)ccc2O1 2.84%
Cc1ccc(S(=O)(=O)N(C)C[C@@H]2Oc3c(NC(=O)Nc4ccccc4)cccc3C(=O)N([C@H](C)CO)C[C@H]2C)cc1 5.91%
CN1CCN(CC(=O)Nc2cccc([N+](=O)[O-])c2)CC1 -4.21%
C[C@H]1CN([C@@H](C)CO)C(=O)c2cccc(NC(=O)Nc3ccc(F)cc3)c2O[C@@H]1CN(C)C(=O)Nc1ccc2c(c1)OCO2 -3.44%
COc1ccc(S(=O)(=O)Nc2ccc3c(c2)CC(=O)N([C@H](C)CO)C[C@@H](C)[C@H](CN(C)S(=O)(=O)c2c(C)noc2C)O3)cc1 -6.33%
C[C@H](CO)N1C[C@H](C)[C@@H](CN(C)C(=O)Nc2ccnc(N3CCOCC3)c2)OCc2ccccc2-c2c(n(C)c3ccccc23)C1=O -11.2%
COc1ccc2c3c(n(C)c2c1)[C@@H](CO)N(CC1CC1)CC31CN(C(=O)Nc2c(C)noc2C)C1 7.58%
CO[C@@H]1CN(C)C(=O)c2ccc(NS(C)(=O)=O)cc2OC[C@@H](C)N(C(=O)CC2CC2)C[C@@H]1C -2.7%
O=C(CN1CCOCC1)N1CCCCN2[C@@H](CO)[C@H](c3ccc(-c4ccccc4)cc3)[C@@H]2C1 -4.15%
CCCN1C[C@@H](C)[C@@H](OC)CN(C)C(=O)c2cc(NC(=O)c3ccccc3)ccc2OC[C@H]1C -10.4%
COc1ccccc1-c1sc2ccccc2c1C#CC1(O)CCCCC1 -3.75%
